From PubChem BioAssay
Only some compounds are listed: those with a hit (about 17% of all), similar ones and a draw of the others.
TDP1 inh = qHTS Assay for Inhibitors of Tyrosyl-DNA Phosphodiesterase (TDP1); AID 485290, 2010; Tyrosyl-DNA phosphodiesterase 1 (Homo sapiens), Q9NUW8; Potency, µM (highest dose often 130 µM), inactives show at the highest dose activity change, negative = inhibition, usual class: inhibitors; 350,000 tested, 0.28% active; recombinant TDP1, AlphaScreen DNA substrate cleavage; further: on the % scale 0 is the no-effect control and ±100 the full control effect; nearly all actives have a fitted effect of over 40% in size
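E. coli-derived human Tdp1, 1 nM final. Cpd preinc 15 min RT; substrate 15 nM final, 5 min RT; AS bead mix 10 ug/ml final, 10 min RT. Signal loss = tyrosine-FITC cleavage. No-enzyme wells = max signal.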
ClpP mod = qHTS Assay for Activators of ClpP. Potency, µM (series often up to 57.5 µM), for inactives: at the highest dose activity change, negative = active. 340,000 tested, 1.9% active. purified B. subtilis ClpP, FRET peptide cleavage, 20 min. AID 651965, 2013; active means well fitted falling curve with a large enough effect; inconclusive means small, poorly fitted or top-dose-only effect; inactive means no such curve, though single readings can be large or run the other way; further: the source files actives as falling curves though it sought activators and does not explain the sign; nearly all actives have a fitted effect of over 65% in size
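Buffer: 100 mM Tris/HCl pH8, 100 mM KCl, 0.05% low protease BSA, 2.5% glycerol, 0.01% Tween-20. ClpP 10 microg/mL final; 20 min RT; delta FRET normalized to ADEP and DMSO controls.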
TDP1 cell noCPT = qHTS for Inhibitors of human tyrosyl-DNA phosphodiesterase 1 (TDP1): qHTS in cells in absence of CPT | DT40 Tdp1-/- hTDP1 cells, no CPT, ATP luminescence, 48 h | Potency, µM (doses to about 46.2 µM), for inactives: top-dose activity change, negative = growth inhibition, actives largely listed as inhibitors | 420,000 tested, 15% active; further: on the % scale 0 is the no-effect control and ±100 the full control effect; nearly all actives have a fitted effect of over 55% in size
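Seeded 400 DT40-hTDP1 cells/well (vehicle DMSO, no 20 nM CPT); pinned compounds; ≥48 hr at 37 °C; CellTiter-Glo luminescence as viability measure.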
DT40 TDP1 CPT = qHTS for Inhibitors of human tyrosyl-DNA phosphodiesterase 1 (TDP1): qHTS in cells in presence of CPT; chicken DT40 Tdp1-/-;hTDP1 cells + 20 nM CPT, ATP luminescence, 48 h; Potency, µM (top dose mostly 46.2 µM), without a hit: at the highest dose activity change, negative = growth inhibition, usual class: inhibitors; AID 686979, 2013; 420,000 tested, 12% active; further: on the % scale 0 is the no-effect control and ±100 the full control effect; nearly all actives have a fitted effect of over 55% in size
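Cell growth measured by CellTiter-Glo luminescence after a minimum 48 h, 37 C compound exposure with 20 nM CPT in Tdp1-knockout DT40 cells stably expressing hTDP1, seeded 400/well; qHTS titration format.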
Active calls of the source: *; ? = inconclusive; · = not tested or not shown; [ ] = another dose, or the depositor's remark. Unless noted, the call rests on the fitted dose curve; in most records, active means well fitted curve in the direction sought with a large enough effect; inconclusive means small, poorly fitted or top-dose-only effect, or another doubt; inactive means no such curve, though single readings can be large; an effect the other way counts as inactive or inconclusive. Potency means the concentration at half of the fitted maximal effect.

SMILES	TDP1 inh	ClpP mod	TDP1 cell noCPT	DT40 TDP1 CPT
CCOC(=O)C1CCCN(C(=O)Cn2ncc3c(C)n(Cc4ccccc4F)c(C)c3c2=O)C1 (stereo not drawn)	5%	-23%	18µM*	26µM*
Cc1cc(NC(=O)c2cc3cccc([N+](=O)[O-])c3[nH]2)ccc1F	7%	1%	21µM*	?
O=C(OC(C(=O)N1CCOCC1)c1ccccc1)c1c2c(nc3ccccc13)CCCC2 (stereo not drawn)	·	-16%	14µM*	?
CC(C)(C)CC(C)(C)N=C1Nc2ccccc2NC12C[C@H]1CCC(=O)N3CC[C@@H](C2)[C@@H]13 (stereo partly drawn)	·	2%	?	?
O=C(COC(=O)CSc1ccc2ccccc2c1)NCc1ccc2c(c1)OCO2	0%	-7%	-20%	9%
CCCCC/C=C\C\C=C/C=C/C=C/[C@@H](SCC(N)C(=O)O)[C@@H](O)CCCC(=O)O (stereo partly drawn)	6%	·	·	·
Cc1ccccc1CN1C(=O)/C(=C\c2ccc(C(=O)NCCN3CCOCC3)cc2)Sc2ccccc21	7%	-10%	?	?
CCN1C(=O)[C@@H]2[C@@H](c3ccc(-c4ccc5c(c4)OCO5)c(OC)c3)N3CCCC[C@@]3(C(=O)OC)[C@@H]2C1=O	0%	?	?	?
Cc1ccc2nc(Cl)c(C3CC(c4cccs4)=NN3C(=O)CCC(=O)O)cc2c1 (stereo not drawn)	2%	·	5.2µM*	-1%
C[C@H](CO)N1C[C@H](C)[C@@H](CN(C)S(C)(=O)=O)Oc2ccc(NS(=O)(=O)c3ccccc3)cc2C1=O	1%	1%	-6%	12%
CCc1nc(N2CCN(C(C)=O)CC2)c2c3c(sc2n1)CC(C(C)(C)C)CC3 (stereo not drawn)	·	-1%	12µM*	?
COc1ccc(OCC(=O)NNC(=O)C(=O)Nc2cc(OC)ccc2OC)cc1	2%	0%	-21%	?
Cc1ccc(-c2csc(=Nc3cccnc3)n2CCCN2CCCC2=O)cc1C	5%	-2%	18µM*	?
O=C(NCc1ccc2c(c1)OCO2)c1cc(-c2ccccc2)c(N2CCOCC2)s1	4%	?	21µM*	?
Cc1nn(-c2ccccc2)cc1/C=N/NC(N)=S	-1%	-1%	?	18µM*
O=C(C=Cc1cccs1)c1ccc(Cl)s1	·	·	?	-5%
CCN(CC(=O)Nc1c(F)cccc1F)C(=O)c1ccc2c(c1)C(=O)N(c1ccccc1C)C2=O	·	0%	-12%	-14%
CN1C[C@@H]2[C@@H]3C(=O)N(Cc4ccccc4)C(=O)[C@@H]3[C@](Cc3ccccc3)(C1=O)N2C(=O)c1ccc(Cl)cc1	·	-1%	-9%	?
Clc1ccccc1OCCNc1nc(NCC2CC2)nc2ccsc12	·	-7%	8.2µM*	16µM*
Cc1ccccc1-c1cc2nc(NCc3ccccc3F)n(C)c(=O)c2s1	·	?	6.5µM*	7.3µM*
CCOc1ccccc1C(=O)N(Cc1cc(OC)c(OC)c(OC)c1)c1ccccn1	-4%	1%	?	18µM*
CCn1c2c(c3cc(OCC(C)C)ccc31)CCCC2=O	-2%	28µM*	21µM*	16µM*
COc1cc(C(=O)COC(=O)C2CCN(c3ccc(C(F)(F)F)cn3)CC2)ccc1OC(F)F	-9%[0.505 µM]	-3%	-27%	-27%
Cc1ccc(NS(=O)(=O)c2ccc(NC(=O)c3ccc(-c4ccccc4)cc3)cc2)c(C)c1	·	-4%	23µM*	23µM*
COc1ccc(OC)c2c1sc(=NC(=O)C(C)(C)C)n2C	2%	-7%	?	21µM*
SMILES	TDP1 inh	ClpP mod	TDP1 cell noCPT	DT40 TDP1 CPT
COc1ccccc1N1CCN(S(=O)(=O)CCNC(=O)c2cc(=O)c3ccccc3o2)CC1	2%	-1%	26µM*	?
COc1cc(/C=C2/SC(=NCc3ccccc3)N(Cc3ccccc3)C2=O)ccc1O	8%	-4%	?	?
CCOC(=O)N1CCN(S(=O)(=O)c2ccc(C(=O)Nc3sc4c(c3C(=O)OC)CCN(C)C4)cc2)CC1	8%	0%	?	?
CC(C)OCc1cc(CN2CCN(c3cccc(C(F)(F)F)c3)CC2)c(O)c2ncccc12	13%	0%	4.6µM*	4.6µM*
CCOc1ccc(S(=O)(=O)N2CCN(c3ccccc3OC)CC2)c2cccnc12	9%	-1%	23µM*	?
Cc1ccc(NC(NC(=O)Cc2ccccc2)C(Cl)(Cl)Cl)cc1 (stereo not drawn)	3%	-4%	?	?
COc1ccc(/C=C/C(=O)NC(=S)NNC(=O)c2cc(OC)c(OC)c(OC)c2)cc1OC	5%	2%	15µM*	?
FC(F)(F)c1cc(CN2CCC3(CCNCC3)CC2)cc(C(F)(F)F)c1	·	·	4.6µM*	6.5µM*
CC1=C(C(=O)Nc2cc(Cl)ccc2C)C(c2ccco2)n2ncnc2N1 (stereo not drawn)	3%	-1%	?	?
CN1CCN(c2oc(-c3ccccc3)nc2S(=O)(=O)c2ccc(Br)cc2)CC1	12%	-1%	?	16µM*
CCCCN(CCCNC(=O)CN1N=C(c2ccc(C)cc2)CCC1=O)c1ccccc1	8%	0%	15µM*	?
CC1(C)Cc2nc3sc4c(SCC(=O)NCc5ccco5)ncnc4c3cc2CO1	2%	-5%	2.3µM*	2.1µM*
Cc1nc2sccc2c(=O)n1N	5%	2%	4%	13%
CN1CC=C2C(C#N)=C(N)C(C#N)(C#N)[C@H](c3cccc(Cl)c3)C2C1 (stereo partly drawn)	0%	?	23µM*	?
Cc1nn(CC(=O)Nc2ccc3c(c2)OCO3)c(C)c1Cl	5%	0%	-7%	-1%
CCOC(=O)c1noc2ncnc(N3CCN(c4ccccc4OC)CC3)c12	11%	0%	2.9µM*	4.6µM*
Cc1cccc(N2CCN(CC(O)COc3ccc4ccccc4c3)CC2)c1 (stereo not drawn)	·	·	?	-16%
O=C(Nc1nc2ccccc2s1)c1ccc(N2CCCCC2)c([N+](=O)[O-])c1	9%	1%	15µM*	23µM*
Cc1nnc2c(Oc3ccccc3)nc3ccccc3n12	2%	-3%	1%	-3%
O=C1NC[C@H](CC2CCCCC2)N(CCC23CC4CC(CC(C4)C2)C3)C1=O	·	-3%	-16%	-8%
CNc1ccc(C=O)cc1Cl	·	-6%	-3%	-1%
Cc1cc(=O)oc2cc(OCC(=O)N3CCc4ccccc4C3)ccc12	-2%	25µM*	-29%	-29%
